The record followed here is PubChem BioAssay (NCATS).

The nature of test [1]: Quantitative High-Throughput drug screen in 47 multiple myeloma cell lines against the NCATS MIPE library collection: XG6_PLB cell viability assay (AID 1919865). Also: nearly all actives have a fitted effect of over 40% in size. Put shortly: (§1)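 qHTS format: cells plated (500/well), pin-dosed with MIPE 4.0 compounds, kept 48 h at 37 °C. Readout was CellTiter-Glo luminescence, median RLU.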
Test [2] in a line: Quantitative High-Throughput drug screen in 47 multiple myeloma cell lines against the NCATS MIPE library collection: VP6_DJ cell viability assay (AID 1919867). Also: nearly all actives have a fitted effect of over 40% in size. Put shortly:
as §1

A short description of test [3]: Quantitative High-Throughput drug screen in 47 multiple myeloma cell lines against the NCATS MIPE library collection: UTMC2_PLB cell viability assay (AID 1919868). Also: nearly all actives have a fitted effect of over 55% in size. The settings on record: CellTiter-Glo ATP luminescence, 48 h; viability (% of DMSO control): at 45.8 µM (top of the series) unless noted. The method, boiled down:
as §1
A general note: ATP-based viability assays read luminescence as a measure of living cells.

Test [4] in a line: Quantitative High-Throughput drug screen in 47 multiple myeloma cell lines against the NCATS MIPE library collection: PE2_PLB cell viability assay (AID 1919869). Also: nearly all actives have a fitted effect of over 35% in size. Put shortly:
as §1

Test [5] is described as follows: Quantitative High-Throughput drug screen in 47 multiple myeloma cell lines against the NCATS MIPE library collection: PCM6_Riken cell viability assay (AID 1919870). Also: nearly all actives have a fitted effect of over 30% in size. The method, boiled down:
as §1

Test [6] in a line: Quantitative High-Throughput drug screen in 47 multiple myeloma cell lines against the NCATS MIPE library collection: RPMI8226_ATCC cell viability assay (AID 1919871). Also: nearly all actives have a fitted effect of over 30% in size. Put shortly:
as §1

Test [7] can be described thus: Quantitative High-Throughput drug screen in 47 multiple myeloma cell lines against the NCATS MIPE library collection: OPM2_DSMZ cell viability assay (AID 1919872). Also: nearly all actives have a fitted effect of over 30% in size. Put shortly:
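CellTiter-Glo luminescence (ATP) after 48 h compound exposure, 37C/5% CO2; 500 cells/well; MIPE 4.0 approved/investigational drugs pinned in; DMSO = 100%, media only = 0% viability.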

The nature of test [8]: Quantitative High-Throughput drug screen in 47 multiple myeloma cell lines against the NCATS MIPE library collection: KMS11_JCRBsus cell viability assay (AID 1919873). Also: nearly all actives have a fitted effect of over 50% in size. The method, boiled down:
as §1

Test [9] in a line: Quantitative High-Throughput drug screen in 47 multiple myeloma cell lines against the NCATS MIPE library collection: KMS28BM_JCRB cell viability assay (AID 1919874). Also: nearly all actives have a fitted effect of over 35% in size. Put shortly: as §1
A short description of test [10]: Quantitative High-Throughput drug screen in 47 multiple myeloma cell lines against the NCATS MIPE library collection: XG1_PLB cell viability assay (AID 1919866). Also: nearly all actives have a fitted effect of over 35% in size. The method, boiled down:
as §1

Results filed as inconclusive are left out. The source made the active and inactive calls. Calls follow the shape of the dose curve; as a rule, active = well fitted cell-killing curve with a large enough effect; inconclusive = small, poorly fitted or top-dose-only effect, or effect the other way; inactive = no such curve, though single readings can be large or run the other way.
Potency is read from the fitted curve at half-maximal effect.

`CC(C)c1cnn2c(NCc3ccccc3)cc(N[C@@H](CO)[C@H](O)CO)nc12`: the Potency is 235 nM (active) in test [1]; 187 nM (active) in test [2]; 209 nM (active) in [3]; 235 nM (active) in test [4]; 93.5 nM (active) in test [5]; 332 nM (active) in [6]. Also, the results for the Potency in test [7], in test [8] and in test [9] were 332 nM (active), 148 nM (active) and 296 nM (active), respectively.

Take `C[C@H]1C[C@@H]2[C@@H]([C@@H](O)C[C@@]3(C)[C@H]2CC[C@]3(O)C(=O)CO)[C@@]2(C)C=CC(=O)C=C12`: the Potency result in test [1], in [10], in [4], in [7] and in test [9] was “inactive” in each case. Besides, the Potency in test [8] was 105 nM (active).

As to `CC[C@@H]1C(=O)N(C)c2cnc(Nc3ccc(C(=O)NC4CCN(C)CC4)cc3OC)nc2N1C1CCCC1`, the Potency in test [10] is 8.3 nM (active); in [2] it was 2960 nM (active); in test [5], 7430 nM (active); in test [6], 7430 nM (active); in test [7], 59 nM (active); in test [8] it was 20.9 nM (active). For the same compound, the Potency in [9] was 11.8 nM (active). Besides, the Potency result in test [3] was “inactive”.

Turning to `O=C(c1ccc(Nc2nccc(-c3cc4ccccc4s3)n2)cc1)N1CCC(N2CCCC2)CC1`, the Potency in [1] is 1870 nM (active); in test [3], 6620 nM (active); in test [4], 7430 nM (active); in test [5], 1870 nM (active); in [6], 20900 nM (active); in test [7], 20900 nM (active). Also, the results for the Potency in test [8] and in test [9] were 5900 nM (active) and 9350 nM (active), respectively.

On to `CCS(=O)(=O)c1cccc(-c2cc(C(=O)NC3CCN(C)CC3)c(C)c3[nH]c4ncc(C)cc4c23)c1`, for which the Potency is 526 nM (active) in test [10]; 935 nM (active) in [2]; 118 nM (active) in [3]; 935 nM (active) in test [4]; 1660 nM (active) in test [5]; 5900 nM (active) in test [6]. Besides, the Potency is 2640 nM (active) in test [7], 526 nM (active) in [8] and 833 nM (active) in test [9].

As for `Nc1cccc(-c2cc3c(Oc4cccc(O)c4)ncnc3[nH]2)c1`, the Potency in [1] was 2090 nM (active); in test [4], 14800 nM (active); in [5] it was 16600 nM (active); in test [8], 7430 nM (active); in [9], 20900 nM (active).

For `C=CCn1c(=O)c2cnc(Nc3ccc(N4CCN(C)CC4)cc3)nc2n1-c1cccc(C(C)(C)O)n1`, the Potency in test [10] is 166 nM (active); in [2], 372 nM (active); in [3], 148 nM (active); in test [4], 235 nM (active); in test [5], 469 nM (active); in [6], 2350 nM (active). Also, the Potency is 1180 nM (active) in test [7] and 418 nM (active) in [9].

Consider `CN1CCN(c2cc(C(=O)Nc3ccc4c(c3)-c3c(c(C(N)=O)nn3-c3ccc(F)cc3)CC4)c(Cl)cn2)CC1`, for which the Potency was 3320 nM (active) in test [10]; 2960 nM (active) in [2]; 2090 nM (active) in [3]; 1480 nM (active) in test [4]; 2640 nM (active) in test [5]; 23500 nM (active) in test [6]. In addition, the Potency was 26400 nM (active) in test [7], 8330 nM (active) in test [8] and 8330 nM (active) in test [9].

As to `O=C(Nc1cn[nH]c1-c1nc2ccc(CN3CCOCC3)cc2[nH]1)NC1CC1`, the Potency was 743 nM (active) in [1]; 935 nM (active) in test [4]; 2640 nM (active) in [5]; 10500 nM (active) in [6]; 4690 nM (active) in test [7]; 1320 nM (active) in [8]. Besides, the Potency in [9] is 1050 nM (active).

As to `Nc1nccc(Oc2ccc(NC(=O)c3c[nH]cc(-c4ccc(F)cc4)c3=O)cc2F)c1Cl`, the Potency is 16600 nM (active) in test [1]; 16600 nM (active) in test [2]; 18700 nM (active) in test [4]; 18700 nM (active) in test [5]; 20900 nM (active) in test [6]; 20900 nM (active) in [9].

With `CC(=O)OCCN1C(=O)c2c(C)nc3ccc(S(=O)(=O)N4CCOCC4)cc3c2C1=O`, the Potency entry in test [1], in test [4], in [5], in test [6], in test [7] and in [8] was “inactive” throughout. The Potency entry in [9] is “inactive”.

On to `C[C@]1(CO)CN(c2cc(C(=O)Nc3ccc4c(c3)-c3c(c(C(N)=O)nn3-c3ccc(F)cc3)CC4)c(Cl)cn2)C[C@@]1(C)CO`, for which the Potency in test [1] was 4180 nM (active); in test [2] it was 16600 nM (active); in test [4] it was 11800 nM (active); in test [5] it was 16600 nM (active); in [6], 2960 nM (active); in test [8], 3720 nM (active).

Consider `NC1(Cc2ccc(Cl)cc2)CCN(c2ncnc3[nH]ccc23)CC1`, for which the Potency in test [10] was 3720 nM (active); in test [2], 3720 nM (active); in [3], 264 nM (active); in test [4], 7430 nM (active); in test [5], 5900 nM (active); in test [6] it was 14800 nM (active). For the same compound, the Potency in test [7] is 18700 nM (active); in test [9], 4180 nM (active).

For `Cn1cc(-c2[nH]c3cc(NC(=O)[C@H](N)C4CCCCC4)cc4c3c2C=NNC4=O)cn1`, the Potency in test [10] was 209 nM (active); in test [2] it was 1870 nM (active); in test [3], 74.3 nM (active); in test [4], 372 nM (active); in test [5], 1050 nM (active); in test [7], 7430 nM (active). In addition, the Potency in [8] is 2640 nM (active); in test [9], 1320 nM (active).

In the case of `COc1c(OCCCN2CCOCC2)ccc2c3n(c(=NC(=O)c4cnc(N)nc4)nc12)CCN3`, the Potency in test [10] is 1440 nM (active); in test [2], 457 nM (active); in test [3], 115 nM (active); in test [4] it was 457 nM (active); in test [6] it was 129 nM (active); in test [7] it was 2040 nM (active). Besides, the Potency in [9] was 115 nM (active).

On to `COC(=O)[C@]12CCC(C)(C)C[C@@H]1[C@@H]1C(=O)C=C3[C@@]4(C)C=C(C#N)C(=O)C(C)(C)[C@@H]4CC[C@@]3(C)[C@]1(C)CC2`, for which the Potency in test [1] was 372 nM (active); in test [4], 332 nM (active); in test [5] it was 332 nM (active); in test [6], 526 nM (active); in test [7], 833 nM (active); in test [8], 187 nM (active). The Potency in [9] is 264 nM (active).
